Compound activity as filed in PubChem.
Hits are enriched below; roughly 4.6% of the tested compounds scored in any of these assays.
TIM10 inh – inhibits growth of TIM10 yeast strain. inhibition, % at 10 µM. S. cerevisiae TIM10 strain growth, BacTiter-Glo luminescence, 24 h. 330,000 compounds, 1.4% hits;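 active = inhibition of 40% or more at the single tested concentration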;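 also: wild-type TIM10 isogenic control strain grown at permissive 25 °C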
tim23-1 inh – tim23-1 yeast growth inhibition; S. cerevisiae tim23-1 growth, BacTiter-Glo luminescence, 24 h; inhibition, % at 20 µM; 330,000 compounds, 1.3% hits;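 active = growth inhibition of the mutant yeast at or above 50%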;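 also: temperature-sensitive mutant grown at 25 °C; plate controls were DMSO-treated mutant yeast for no effect and medium wells lacking yeast for full effect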
tim10-1 inh – inhibits growth of tim10-1 mutant yeast; S. cerevisiae tim10-1 ts strain growth, BacTiter-Glo, 24 h; inhibition, % at 20 µM; 330,000 compounds, 2.2% hits;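 active = inhibition of at least 40%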;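 also: mutant grown at 25 °C; 0% = DMSO wells with yeast and 100% = wells holding no yeast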
PfHsp90 yeast 2 – inhibits growth of yeast expressing Plasmodium falciparum Hsp90 | 310,000 compounds, 0.32% hits | inhibition, % at 9.4 µM | S. cerevisiae expressing PfHsp90, BacTiter-Glo ATP, 48 h; yeast lacking PDR1 and PDR3 efflux regulators;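 active = every replicate shows inhibition above about 80%, whatever the replicate mean, limit read from the data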;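 also: 0% = DMSO neutral controls and 100% = 20 µM radicicol positive controls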
SKKanGAS inh – inhibitors of SKKanGAS S. pyogenes growth in kanamycin (SK-promoter or general growth effect); BacTiter-Glo, 6 h; inhibition, % at 7.5 µM; 300,000 compounds, 1.3% hits; AID 1662;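 active = mean replicate score, as percent of positive control median, at least 50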;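 also: strain carries kanamycin resistance gene driven by streptokinase promoter and grows in 40 µg/ml kanamycin; loss of luminescence reflects streptokinase promoter inhibition or plain growth inhibition; 0% = median of DMSO wells and 100% = positive control at its reference dose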
NLRP3 yeast inh – NALP3 inhibition in yeast. 330,000 compounds, 0.39% hits. inhibition, % at 10 µM. Yeast reconstituted NLRP3/ASC/caspase-1, beta-gal luminescence, 24 h;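 active = inhibition of 50% or more; inactive = inhibition below 50%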;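 also: plate controls were induced DMSO wells for no effect and uninduced yeast grown without galactose for full effect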
* marks the source's active call; other numbers are inactive results; ? = inconclusive; . = not tested or not shown.

SMILES	TIM10 inh	tim23-1 inh	tim10-1 inh	PfHsp90 yeast 2	SKKanGAS inh	NLRP3 yeast inh
O=c1oc2ccccc2nc1/C=C(\O)c1ccccc1	-68	-31	-48	.	-1	37
COC(=O)C1=CN(Cc2ccc(OC)cc2)C=C(C(=O)OC)C1c1cc(OC)c(OC)c(OC)c1	17	28	22	4	-2	19
O=C(NNC(=S)NC(=O)c1ccccc1)c1ccc([N+](=O)[O-])cc1	12	14	15	-10	67*	22
O=C(CSc1n[nH]c(-c2ccccc2)n1)NCc1cccc(C(=O)O)c1	13	0	-13	9	3	2
O=C1C=CC2(O[C@H](c3ccccc3)[C@@H](c3ccccc3)O2)[C@H](Sc2ccccc2O)C1	.	.	.	113*	.	.
CC1(C)N=C(N)N=C(N)N1c1cccc(C#N)c1	.	.	.	25	.	.
CN1CCN(c2ccc(NC(=O)c3ccc(Br)o3)cc2)CC1	-5	8	-6	7	1	5
COc1ccc(Oc2cn[nH]c2-c2ccc(OCC(=O)NN)cc2O)cc1	-3	13	21	-8	88*	8
Cc1ccccc1OCC(=O)Nc1ccccc1N1CCC(C)CC1	-20	8	-7	16	82*	12
COc1cnc(-c2ccccn2)nc1Oc1ccccc1Cl	-1	-4	14	14	71*	-14
O=C(OCc1ccccc1)c1ccc2c(c1)-c1ccccc1C2=O	8	18	27	-24	55*	6
CCOc1ccc2[nH]c3c(N4CCc5ccccc5C4)ncnc3c2c1	38	45	18	.	51*	13
Oc1ccccc1-c1nc2c3ccccc3c3ccccc3c2[nH]1	.	.	.	33	86*	.
N/C(=N\OC(=O)Cc1ccccc1)c1ccccc1Cl	24	23	34	10	10	-5
CC(C)OC(=O)/C(C#N)=C\c1cccnc1	1	1	4	-3	-1	7
CCN(CC(=O)Nc1ccc2c(c1)OCCO2)C(=O)CCc1ccccc1Cl	12	36	21	-4	.	10
Cc1ccc(-c2nn(-c3ccccc3)cc2CO)cc1	9	21	3	-8	-6	26
COC(C[C@H]1O[C@H]1[C@H](O)COCc1ccccc1)OC	8	16	-1	20	0	8
CCCCn1nc(C(=O)Nc2ccc(-n3cnnn3)cc2)c2ccccc2c1=O	0	-9	-1	-4	.	26
Clc1cccc(-c2nc(-c3ccccn3)no2)c1	1	-6	17	35	12	9
O=C(CN(c1ccc(Cl)c(C(F)(F)F)c1)S(=O)(=O)c1ccccc1)N/N=C/c1cccc2c1OCCO2	6	11	9	-16	54*	23
C/C(=N\Nc1ncc(Cl)cc1Cl)c1ccccn1	.	.	.	108*	58*	.
CCC(C)(C)NC(=O)c1ccc2c(c1)N(CC(=O)NC1CCCC1)C(=O)C(C)(C)O2	6	4	-7	-10	0	-4
O=[N+]([O-])c1ccc(Cl)c(C[n+]2cccc3ccccc32)c1	-15	-18	-9	2	5	18
Cc1ccc(-n2nc(C)c(NS(=O)(=O)c3ccccc3)c2C)cc1C	27	28	39	5	6	7
SMILES	TIM10 inh	tim23-1 inh	tim10-1 inh	PfHsp90 yeast 2	SKKanGAS inh	NLRP3 yeast inh
Cc1ccsc1C(=O)Nc1ccc(OCc2ccccc2)cc1	6	8	0	6	25	18
O=C(NCc1cccnc1)c1ccc(NC(=O)c2cccc([N+](=O)[O-])c2)cc1	8	1	11	-4	-1	7
Cc1oc(-c2cc(Cl)cc(Cl)c2)cc1C(=O)NCCc1ccccc1	17	17	29	-4	51*	15
C[C@@H]1CC=C[C@@H]2[C@H]1C(=O)N(Cc1ccccc1)[C@H]2c1cccc(Br)c1	7	44	26	8	.	.
O=C(Oc1ccc(-c2cnc3ccccc3n2)cc1)c1ccc(Cl)c([N+](=O)[O-])c1	-6	-7	-17	-9	74*	23
O=C1CC(c2ccccc2)=NN1c1nc(-c2ccccc2)cs1	-6	29	-34	92*	?	10
CCCC1=NN2C(=N)/C(=C\c3cc(C)n(-c4cc(C)cc(C)c4)c3C)C(=O)N=C2S1	6	11	5	-17	72*	1
COc1cc(/C=N/NS(=O)(=O)c2ccc3ccccc3c2)ccc1OCc1ccc(C(=O)O)cc1	15	22	-1	18	55*	2
CCCCCc1ccc(-c2nnc(N)s2)cc1	-21	14	-10	14	-1	34
CC(=O)c1cc(Cl)ccc1OCc1cccc(S(=O)(=O)N2CCOCC2)c1	25	34	32	.	0	9
CCOC(=O)C1=C(N)c2ccccc2CC1C1CCCC1 (configuration not stated)	-38	10	-5	7	55*	11
Cc1ccccc1OCC(=O)NNC(=S)NC(=O)c1ccco1	18	-30	6	?	115*	30
Cc1cc(C)c(NC(=O)CCCCCNC2CCCCC2)c(C)c1	-3	-4	-7	-39	-5	10
COc1cc2c(cc1OC)C(=O)N1[C@H]3c4ccccc4OC[C@@H]3[C@H](c3ccccc3)[C@]1(C)C(=O)N2	25	37	32	86*	.	14
Cc1ccc(C(=O)N2CCN(c3cccc(C)c3C)CC2)o1	8	26	22	-43	4	19
CCN(CC(=O)Nc1ccc(NC(C)=O)cc1)C(=O)c1cccnc1Sc1ccc(C)c(C)c1	3	17	-4	-5	0	23
CC(C)Nc1nc(Oc2ccc(Cl)cc2Cl)cc(C(F)(F)F)n1	11	5	-21	.	79*	9
Cc1cccc(N2CCN(C(=O)c3ccc4nc(N5CCCCC5)sc4c3)CC2)c1C	15	32	3	-17	51*	7
COC(=O)c1cc(C(=O)OCC(=O)N(C)c2ccccc2)cc([N+](=O)[O-])c1	6	29	20	12	14	28
c1ccc2c(c1)nc(Nc1ccc(N3CCCCC3)cc1)c1nncn12	20	23	24	-26	59*	-10
COc1cccc(-c2nnc(NC(=O)c3ccc(Cl)s3)o2)c1	3	14	12	-11	96*	14
O=C(Nc1nccs1)c1c(O)c2cccc3c2n(c1=O)CCC3	25	2	-45	.	100*	24
Cc1cccc(Nc2nc(N)nc(CN3CCN(c4ccccc4F)CC3)n2)c1	26	24	32	-14	72*	3
CCOc1ccc(-n2c(=S)sc3c(=O)[nH]c(SCC(=O)C(C)(C)C)nc32)cc1	-2	14	0	-2	31	8
Cc1cc(C)nc(N/N=C/c2ccccc2OCc2ccc(Br)cc2)n1	34	25	20	-16	-2	22
CC(=O)Nc1ccc(C2C(=O)c3ccccc3C2=O)cc1	7	22	3	-16	51*	8
